Assay outcomes (PubChem)
MRP reversal: reverses drug resistance mediated by MRP; H69AR cells + 2 uM doxorubicin, CellTiter-Glo, 72 h; 0.04% of 85,000 active; AID 602; differential viability (reversal), % at 10 µM;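 active = viability drop by adding the cancer drug above about 55%, with treated viability meeting a 40% cutoff, limit read from the data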;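 also: viability without doxorubicin minus viability with 2 µM doxorubicin for each compound; larger differential means the compound sensitizes cells more to doxorubicin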
GALR2 antag: GALR2 (human) receptor antagonism | 0.39% of 140,000 active | AID 828 | GALR2-expressing cells, antagonist mode | inhibition, % at 4 µM; in the data active = inhibition above about 27%;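 also: cells stimulated with galanin 1-16 at roughly its EC80; 0% = agonist challenge control and 100% = basal control without agonist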
GALR2 ag: agonists of human galanin receptor 2 (GALR2); O43603; GALR2-expressing cells, agonist activation read-out; activation, % (test concentration not listed); 0.48% of 140,000 active; AID 803; in the data active = activation above about 5%, passing the limit was not always enough;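 also: 0% = vehicle buffer wells and 100% = reference agonist at full effect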
MRP1 act: MRP-1 activation. 0.61% of 140,000 active. AID 799. H69AR cells + doxorubicin, viability rescue, CellTiter-Glo. viability increase, % at 10 µM;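 active = viability gain under doxorubicin at or above a set limit, the compound median plus 3 SD, cut at about 4.7% in these data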;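 also: MRP-1 overexpressing cells given doxorubicin 25 µM after compound pretreatment; 18-22 h compound pretreatment then 72 h with doxorubicin before readout; 0% = doxorubicin-only wells and 100% = vehicle-treated cells without doxorubicin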
S1P2 agonist: S1P2 (human) receptor agonism; activation, % at 4.5 µM; O95136; 0.46% of 97,000 active; S1P2-expressing cell line, agonist reporter read-out; in the data active = activation above about 16%;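 also: 0% = vehicle low control and 100% = maximal reference agonist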
Target sequence (O95136 whole entry, looked up): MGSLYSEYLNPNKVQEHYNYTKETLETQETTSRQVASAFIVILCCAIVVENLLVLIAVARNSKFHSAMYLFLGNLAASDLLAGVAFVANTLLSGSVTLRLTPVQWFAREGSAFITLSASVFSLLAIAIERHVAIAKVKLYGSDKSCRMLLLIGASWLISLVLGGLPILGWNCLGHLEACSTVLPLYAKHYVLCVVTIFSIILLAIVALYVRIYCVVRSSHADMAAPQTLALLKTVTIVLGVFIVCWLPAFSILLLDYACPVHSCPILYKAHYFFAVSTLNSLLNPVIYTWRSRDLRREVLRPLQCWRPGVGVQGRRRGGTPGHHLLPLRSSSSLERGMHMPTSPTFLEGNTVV
S1P2 blocker: antagonists of human S1P2 receptor. AID 736. 0.21% of 97,000 active. cell-based S1P2 antagonist assay, inhibition at 5 uM. inhibition, % at 5 µM; in the data active = inhibition above about 45%;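 also: CRE beta-lactamase reporter cells expressing human S1P2 stimulated with S1P; 0% = agonist at EC80 alone and 100% = agonist plus reference antagonist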
GALR2 agon conf: GALR2 (human) agonism confirmed; 10% of 460 active; activation, % at 5.6 µM; shares compounds with GALR2 ag; GALR2-expressing cells, agonist activation; in the data active = activation above about 8.4%;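 also: 0% = buffer-only vehicle wells and 100% = full reference agonist response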
BLA act counter: beta-lactamase activation, GALR2 counterscreen | shares compounds with GALR2 ag | CHO NFAT-bla reporter, beta-lactamase FRET activation | activation, % at 5.6 µM | 10% of 460 active;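 active = activation above the screen-wide mean activation plus 3 SD, cut at about 8% in these data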;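 also: 0% = DMSO with PBS wells and 100% = thapsigargin positive control wells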
* marks the source's active call; other numbers are inactive results; · = not tested or not shown. Sampled rows, rich in hits. Any-hit rate of the full collection: about 1.8%.

SMILES	MRP reversal	GALR2 antag	GALR2 ag	MRP1 act	S1P2 agonist	S1P2 blocker	GALR2 agon conf	BLA act counter
CC(C)CCOC(=O)C1C(c2ccccc2)C(C(=O)O)C1c1ccccc1 (stereo not given)	12.1	-9.2	10.0	-0.2	-4.8	-4.0	-0.4	0.2
CCOC(=O)C1=CN(C)C=C(C(=O)OCC)C1c1ccsc1	·	-1.2	9.8	-4.3	12.0	2.7	1.6	5.1
COCCn1c(=N)c(C(=O)NCCc2ccccc2)cc2c(=O)n3cccc(C)c3nc21	·	-1.4	-0.9	·	0.3	-9.1	·	·
O=C(COC(=O)c1cc(Cl)ccc1Cl)NCCN1C(=O)CSC1=O	·	19.2	12.2*	-0.1	·	·	-0.7	-2.5
COc1cc(/C=N/NC(=O)c2ccc(COc3cc(C)ccc3C(C)C)cc2)cc(OC)c1O	·	0.1	8.4*	-1.7	·	·	7.6	-1.2
CCN(CC)c1ccc2c(Cl)cc(=O)oc2c1	·	22.2	9.3	-4.2	8.5	46.8*	1.6	7.5
Cc1ccc2cc(COC(=O)C3CCCO3)c(=O)[nH]c2c1 (stereo not given)	·	5.8	-3.1	-0.7	-3.1	-6.3	·	·
CC(=O)NNC(=O)CCC(=O)Nc1ccccc1	·	-1.0	17.4*	0.3	-4.9	-17.5	-0.7	-2.2
Cc1c(Cl)c([N+](=O)[O-])nn1CC(=O)NC12CC3CC(CC(C3)C1)C2	·	-17.7	38.3*	-3.3	-1.9	-20.4	-0.2	-0.3
N#C/C(=C\c1c(N2CCCCCC2)nc2ccccn2c1=O)C(=O)NC1CCS(=O)(=O)C1 (stereo not given)	·	-19.8	8.9*	-1.2	·	·	-0.2	-0.4
CC(=O)Nc1ccccc1O	-0.7	-8.8	-1.1	-2.0	·	·	·	·
COC(=O)C1=C(C)N(C)C(C)=C(C(=O)OC)C1c1ccsc1	13.9	0.2	-0.8	-1.4	-3.6	12.4	·	·
C=CCNC(=O)c1c(N)n(-c2cccc(S(N)(=O)=O)c2)c2nc3ccccc3nc12	-20.7	-5.9	8.3	-0.4	10.1	1.5	1.9	5.6
Cc1ccc2nc(-c3ccc(NS(=O)(=O)c4ccccc4)cc3)sc2c1	·	-8.3	11.0*	-2.7	·	·	0.2	2.1
Cc1ccccc1C(=O)Nc1nncs1	-7.6	-2.8	26.1*	0.1	-5.3	-13.5	-0.6	-2.8
COC(=O)Cn1c(=NC(=O)c2nc3ccccc3s2)sc2cc(S(C)(=O)=O)ccc21	·	-16.4	38.8*	-3.5	·	·	-0.2	1.7
Cc1ccc(NC(=O)/C(=C\c2ccccc2)NC(=O)/C=C/c2ccccc2)cc1	·	-1.1	-0.5	0.5	-5.1	28.0	·	·
CCCn1nnnc1NC(=O)COc1ccc(CC)cc1	·	12.5	-0.1	-1.1	·	·	·	·
O=C(CCSc1ccccc1)Nc1ccc(OCc2ccccc2)cc1	·	-0.3	-2.0	0.1	-2.2	16.7	·	·
CN(Cc1nc(-c2ccccn2)no1)S(=O)(=O)c1ccccc1	·	-9.6	10.3	-1.4	-4.1	23.5	-0.3	-1.6
Cc1cc(C)c(C#N)c(SC(F)F)n1	12.6	-1.9	-1.6	-0.1	-7.2	11.5	·	·
N#Cc1c(N)n(CCc2ccc(F)cc2)c2nc3ccccc3nc12	-13.8	-18.8	15.0*	-0.4	15.6	-30.0	4.0	9.4*
CCOC(=O)c1c(C)n(C)c2ccc(OCC(O)CN(CC)CC)cc12 (stereo not given)	-6.6	13.4	-2.2	-4.2	-4.6	11.3	·	·
CC(/C=N/NC(=O)c1cc(-c2cccs2)[nH]n1)=C\c1ccccc1	·	-6.0	1.0	-0.6	·	·	·	·
CN(C(=S)NC1=CCS(=O)(=O)C1)C1CCCCC1	-3.2	-5.2	-2.7	-0.2	-4.3	-1.4	·	·
COc1cccc2sc(Nc3nc4ccc(NC(C)=O)cc4s3)nc12	·	3.5	10.3*	0.4	·	·	3.1	7.2
Cc1ccc(C)c(OCCCCn2ccnc2)c1	8.9	-7.6	11.2	-2.2	-2.9	-16.5	0.3	2.4
CC1=CC2=NC(=O)/C(=C\c3cc(C)n(-c4ccc(F)cc4)c3C)C(=N)N2O1	·	-10.8	11.7*	-2.2	·	·	7.8	10.6*
O=C1C=C(NCc2ccccc2)CCC1	·	-7.7	0.0	0.6	·	·	·	·
COc1ccc(N(CC(=O)Nc2ccccc2C(=O)NCCc2ccccc2)S(C)(=O)=O)cc1OC	8.2	-16.4	-0.3	-2.9	1.6	-40.2	·	·
